Data from publication PMC4552634, “A New Set of Chemical Starting Points with Plasmodium falciparum Transmission-Blocking Potential for Antimalarial Drug Discovery” (PLoS ONE, 2015).
Where two headings read alike, the source gives them in different places. About 3,200 (25%) of roughly 13,000 compounds showed an effect of 50% or more. The list shows a part of the results.

System: P. falciparum stage V gametocytes
Parameters: BacTiter-Glo ATP luminescence viability of purified stage V gametocytes in 384-well plates, per cent inhibition versus DMSO
Settings: 48 h, 5 µM, inhibitor

SMILES	% Inhibition [%]	% Inhibition (% Inhibition) [%]
CCOc1ccc(-c2nonc2NC(=O)c2cccc(Cl)c2)cc1OCC [TCMDC-125200]	91.59	–
Cc1ccc(C(=O)N2CCc3cc4nccc(N5CCN6CCC[C@H]6C5)c4cc32)cc1 [TCMDC-140036]	-10.33	–
CN1CCN(CC(=O)Nc2cccc(-c3cccc(-c4nc5ccc(F)cc5[nH]4)c3)c2)CC1 [TCMDC-136974]	72.37	–
CN(CCN)Cc1cccc(-c2cccc(-c3nc4ccc(F)cc4[nH]3)c2)c1 [TCMDC-132822]	48.31	–
N#Cc1ccc2c(c1)CCN(CCCn1c(-c3ccc4ccccc4c3)nc3ccncc31)CC2 [TCMDC-135551]	19.09	–
COc1cccc(CCc2c(CCNCCCCCCNCCc3ccccc3)ccc(OC)c2OC)c1 [TCMDC-132105]	111.5	–
COc1cccc(-c2cc(C(=O)NC3CCC(N4CCC(c5ccccc5C)CC4)CC3)[nH]n2)c1 (centres unmarked) [TCMDC-133532]	73.16	–
N=C(N)CCN(Cc1ccc(Cl)cc1)c1ccc(Cl)cc1 [TCMDC-131840]	54.29	–
N#Cc1ccc(N(CCNS(=O)(=O)c2cc(Br)c(Cl)s2)Cc2ccccc2C(F)(F)F)cc1C(F)(F)F [TCMDC-135822]	50.22	–
COc1ccc2ncc(F)c(CCN3CCC(NCc4cc(Br)c5c(c4)OCCO5)CC3)c2n1 [TCMDC-136211]	30.05	–
COc1ccccc1N1CCN(CCCCNC(=O)c2ccc(NC(=O)c3cc(Cl)cc(Cl)c3)cc2)CC1 [TCMDC-138236]	3.866	–
CC1(C)N=C(N)N=C(N)N1OCCCOc1ccc([N+](=O)[O-])cc1 [TCMDC-131610]	2.796	–
CCCCNC(=O)c1[nH]c2c(NC(=O)COc3ccccc3)cccc2c1-c1cccc(NC(=O)C(N)CO)c1 (stereo not drawn) [TCMDC-140060]	-98.74	–
FC(F)(F)c1ccc2[nH]c(-c3ccc(-c4ccc(CNCCN5CCNCC5)cc4)s3)nc2c1 [TCMDC-132862]	105.5	–
CN(c1ccccc1C(=O)Nc1ccccc1Oc1ccccc1)S(=O)(=O)c1ccccc1 [TCMDC-125092]	-61.36	–
Cc1[nH]c(C)c(-c2ccc(Oc3ccc(F)cc3)cc2)c(=O)c1Cl [TCMDC-134728]	77.31	–
N/C(=N\c1ncccn1)Nc1cccc(Cc2ccccc2)n1 [TCMDC-138948]	-9.706	–
CC(C)C[C@H](NC(=O)c1cc2ccccc2s1)C(=O)N[C@H]1CCN(Cc2ccc(OCCCN(C)C)c(Cl)c2)C1 [TCMDC-140291]	44.54	–
CCOc1ccc(-c2nonc2NC(=O)c2ccc(Cl)cc2)cc1OCC [TCMDC-125210]	29.52	–
CC(=O)c1c(Cc2ccccc2Cl)c[nH]c1C [TCMDC-125433]	-14.2	–
CCn1c(C)c(C)c2cc(C(=O)Nc3ccon3)ccc21 [TCMDC-124915]	28.52	–
COc1cccc(C(O)CNc2ccnc(Nc3cccc(-c4csc(C)n4)c3)n2)c1 (centres unmarked) [TCMDC-136574]	8.83	–

SMILES	% Inhibition [%]	% Inhibition (% Inhibition) [%]
C[C@@H](CC1CCCCC1)NCc1cccc(NS(=O)(=O)c2ccc(O)c(-c3ccno3)c2)c1 [TCMDC-141485]	41.65	–
O=C(NCc1ccccc1)Nc1ccc(-c2ccc(-c3nc4ccc(C(F)(F)F)cc4[nH]3)cc2)cc1 [TCMDC-133157]	-8.983	–
COc1cc(NC(=O)c2ccc(-c3ccccc3)cc2)ccc1OCCCN1CCC(c2ccccc2)CC1 [TCMDC-141370]	-49.11	–
Cc1cc2nc(-c3ccc(C(=O)NCCCc4ccccc4)cc3)[nH]c2cc1C [TCMDC-140429]	-39.85	–
CC(Cc1ccc(C(=O)OCCOC(=O)c2ccc(CC(C)NCC(O)c3cccc(C(F)(F)F)c3)cc2)cc1)NCC(O)c1cccc(C(F)(F)F)c1 (centres unmarked) [TCMDC-131544]	75.47	–
Cc1ccc2nc3sc(C(=O)NCCCN4CCC(N5CCCCC5)CC4)cc3cc2c1 [TCMDC-125157]	73.7	–
CC[C@H]1C[N+]2([O-])CC[C@@H]1C[C@H]2[C@H](O)c1cc(-c2ccccc2)nc2ccc(OC)cc12 [TCMDC-141330]	6.04	–
COc1ccc(CNCc2cccc(-c3ccc(-c4nc5ccc(C(F)(F)F)cc5[nH]4)cc3)c2)cc1 [TCMDC-132723]	-32.29	–
COc1ccc(/C=C/C(=O)N2CCc3cc4nccc(N5CCN6CCC[C@H]6C5)c4cc32)cc1 [TCMDC-140046]	-29.41	–
COc1cc2c(cc1OC)C(C(=O)c1ccccc1)=NCC2.Cl [TCMDC-141993]	35.87	–
O=C(/C=C/c1ccc(Cl)c(Cl)c1)NCCCCCCN1CCCN(C(=O)Nc2ccc(F)c(Cl)c2)CC1 [TCMDC-135940]	14.82	–
Cn1ccc(-c2cccc(Nc3ccnc4cc(-c5nccs5)ccc34)c2)n1 [TCMDC-138336]	105.5	–
COc1cccc(NC(=O)c2cc(C(=O)Nc3cccc(OC)c3)cc([N+](=O)[O-])c2)c1 [TCMDC-125177]	2.834	–
c1cc(CNCCN2CCNCC2)cc(-c2cccc(-c3nc4ccccc4[nH]3)c2)c1 [TCMDC-132859]	95.66	–
CCc1cc2c(=O)c(-c3nc(C)cs3)c(N)oc2c(CN2CCCCC2)c1O [TCMDC-124016]	0.6377	–
O=C(NC1CCCCC1)C(c1cccs1)N(CCc1ccccc1)C(=O)c1ccco1 (centres unmarked) [TCMDC-123798]	-17.48	–
COc1cc(Nc2ncc3c(C)nc(-c4cccc(Nc5ccc(CN6CCS(=O)(=O)CC6)cc5)c4)n3n2)cc(OC)c1OC [TCMDC-136003]	62.52	–
CCn1c(C2CCN(CCC3CCN(C(=O)/C=C/c4ccc(Cl)c(Cl)c4)CC3)CC2)nc2ccccc21 [TCMDC-140221]	-5.757	–
c1ccc2c(c1)cc(CNCCCN1CCN(CCCNCc3cc4ccccc4c4ccccc34)CC1)c1ccccc12 [TCMDC-137914]	113.5	–
CN1CCN(c2ncnc3ccc(NC(=O)Nc4ccc(Cl)c(Cl)c4)cc23)CC1 [TCMDC-139439]	21.32	–
COc1ccc(N2CCN(CCCCNCc3ccc(NC(=O)c4cc(Cl)cc(Cl)c4)cc3)CC2)c(OC)c1 [TCMDC-138226]	99.96	–
CNC(=O)c1cnc(Nc2ccc(N3CCN(C)CC3)cc2)nc1Nc1cccc(OC)c1 [TCMDC-141383]	85.81	–

SMILES	% Inhibition [%]	% Inhibition (% Inhibition) [%]
COc1ccc(CNCc2ccc(F)cc2)cc1-c1ccc(S(=O)(=O)NCCN2CCCC2)c(C)c1 [TCMDC-132224]	105.7	–
COc1ccc(N2CCN(CCCCNC(=O)c3ccc(/C=C/c4ccc(Cl)c(Cl)c4)cc3)CC2)c(OC)c1 [TCMDC-138175]	-78.16	–
COc1ccc(C=NNc2cc(C)nc3ccc(OC)cc23)c(OC)c1 [TCMDC-123955]	105.7	–
Cc1cc(NC(=O)NCCN2CCC(NS(=O)(=O)c3ccccc3F)CC2)c2ccccc2n1 [TCMDC-136137]	1.757	–
Cc1ccc(C(=O)Nc2cc(S(=O)(=O)N3CCCC3)ccc2OCC(F)(F)F)cc1 [TCMDC-124325]	-29.62	–
Cn1nccc1C(=O)NCCNCc1ccc(-c2ccc(-c3nc4cc(C(F)(F)F)ccc4[nH]3)s2)cc1.O=C(O)C(F)(F)F [TCMDC-133018]	-29.18	–
CCCCCCCN1CC[C@@H](CCCc2ccnc3ccc(OCCN4CCNCC4)cc23)[C@@H](CC)C1 [TCMDC-139817]	103.1	–
O=C(/C=C/c1ccc(Cl)c(Cl)c1)NCCCCCN1CCC(NC(=O)Nc2ccc(F)cc2F)CC1 [TCMDC-135712]	11.66	–
O=C1OC(c2ccccc2)(c2ccccc2)CN1C1CCN(Cc2ccc(O)c(Cl)c2)C1 (centres unmarked) [TCMDC-136070]	-44.93	–
COC(=O)c1ccc(CC(C)NCC(O)c2cccc(C(F)(F)F)c2)cc1 (centres unmarked) [TCMDC-131435]	–	22.12
Nc1nc(N)c2c(Sc3ccccc3)cccc2n1 [TCMDC-131943]	8.754	–
CC(=O)Nc1cccc(C(=O)Nc2cccc(-c3csc(-c4nc5ccccc5[nH]4)c3)c2)c1 [TCMDC-132398]	-2.258	–
Cc1cc2c(cc1C(F)(F)F)N(C(=O)Nc1cc(C(=O)NC3CCN(Cc4ccccc4)C3)cc(C(F)(F)F)c1)CC2 (centres unmarked) [TCMDC-139921]	12.41	–
CC(=O)Nc1cccc(-c2cnc(N)c3cc(-c4ccc5c(c4)OCO5)ccc23)c1 [TCMDC-134504]	30.5	–
Cc1cc(N2CCCN(CC3CCCCC3)CC2)nc(Nc2ccc(Br)cc2)n1 [TCMDC-137133]	-10.88	–
CCOC(=O)Cn1ccc2c(NCc3ccccc3)nc(C)nc21 [TCMDC-137249]	9.107	–
O=C(NCCCCCN1CCC(c2c[nH]c3ccccc23)CC1)Nc1ccc(Cl)c(Cl)c1 [TCMDC-139117]	79.3	–
Nc1ncc(Cc2cc(Cl)c(N)c3ncccc23)c(N)n1 [TCMDC-137889]	44.6	–
N#Cc1cccc(NC(=O)c2cccc(S(=O)(=O)NC3CCN(CC4CCCCC4)C3)c2)c1 (centres unmarked) [TCMDC-132508]	83.68	–
CCCc1ccc(-c2csc(NC(=O)c3ccc([N+](=O)[O-])o3)n2)cc1 [TCMDC-125314]	1.071	–
Cc1ccc(Cn2c(N3CCC(C(=O)NCc4ccccn4)CC3)nc3ccccc32)cc1 [TCMDC-125442]	35.66	–
